Values joined by “and” are separate entries in the source; they are usually repeats but may differ in a detail not shown here. Identical values can stand only once. The whole screen tested about 73,000 compounds, of which about 1,800 (2.5%) were called active. Where a call stands in place of a potency, no number is given. Another 13% or so got no clear call; they are omitted. The call rests on the fitted dose curve; in most records, active means well fitted activation curve with a large enough effect; inconclusive means small, poorly fitted or top-dose-only effect; inactive means no such curve, though single readings can be large or run the other way. Many of the other results were omitted from the sample, so actives are more common in it than they were. A structure can be active in one record and inactive in another.
experiment: qHTS Assay for Agonists of the Thyroid Stimulating Hormone Receptor: Activators of Intracellular cAMP Concentrations in Parental HEK 293; settings: parental HEK293 CNG cAMP sensor, membrane potential fluorescence; series mostly up to 57.1 µM; further: nearly all actives have a fitted effect of over 55% in size
Procedure, shortened: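 Parental HEK 293 cells stably expressing a modified CNG channel (no TSHR) report cAMP rise as membrane depolarization. Membrane potential dye with 100 uM RO 20-1724 was loaded for 60 min at room temperature, then compound added for 30 min; fluorescence read at 590 nm.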
Potency means the concentration at half of the fitted maximal effect.

| Compound | activation | Potency |
| --- | --- | --- |
| Cc1ccc(N2CCN(S(=O)(=O)c3ccc(F)cc3)CC2)c(C)c1 | – | inactive |
| C[C@@H](c1ccccc1)N1C(=O)[C@H]2[C@H]3[C@H](O)[C@H](O)C/C(=N/OC[C@@H](O)COCc4ccco4)[C@@H]3CC[C@@H]2C1=O | 5.7% [at 11.4 µM] (inactive) | – |
| COCCCNC(=O)CSc1nc2ccc(N3CCOCC3)cc2c(=O)n1CCc1ccccc1 | – | inactive |
| CN(Cc1ccco1)c1cc(-c2ccccc2C(F)(F)F)ncn1 | – | inactive |
| CCOC(=O)c1nnn(-c2nc(OC)nc(N(C)C)n2)c1-c1ccccc1 | – | inactive |
| COC(=O)[C@@]1(Cc2ccccc2)[C@H]2c3cc(C(=O)N4CCCC4)n(Cc4ccc(C)o4)c3C[C@H]2CN1C(=O)c1ccccc1 | – | 1.58 µM (active) |
| Cc1ccc(C(=O)NC2CC(C)(C)NC(C)(C)C2)c(C)c1 | – | inactive |
| Oc1c(Cl)cc(Cl)c(Cl)c1Cc1c(O)c(Cl)cc(Cl)c1Cl | – | 10 µM (active) |
| COCCn1c(-c2ccc(OC)c(OC)c2)nc2ccccc21 | – | inactive |
| O=C(CSc1nnc(-c2ccco2)n1CC1CCCO1)c1ccccc1 (configuration not stated) | – | inactive |
| Cc1ccc(/C(=C/CN2CCCC2)c2ccccn2)cc1 | – | inactive and 25.1 µM (active) |
| COC(=O)[C@H](C)[C@H]1C[C@]1(C)[C@H](NC(=O)OCc1ccccc1)c1ccccc1 | – | 2 µM (active) |
| Cc1ccc(C(C(=O)NC2CCCCC2)N(C(=O)c2csnn2)C2CC2)o1 (configuration not stated) | – | inactive |
| N[C@H](C(=O)O)c1ccc(C(=O)O)c(O)c1 | – | inactive |
| COc1ccc(C(=O)CSc2nnc(COc3ccccc3)n2Cc2ccco2)cc1 | – | 15.8 µM (active) |
| CC(C)CO/N=C1/C[C@@H](O)[C@@H](O)[C@@H]2[C@@H]3C(=O)N(C[C@@H]4CCCO4)C(=O)[C@H]3CC[C@@H]12 | 4.27% [at 11.4 µM] (inactive) | – |
| C[C@@H]1/C=C\CC(=O)OC[C@H]2O[C@@H](C=C[C@@H]2O)[C@H](C)/C=C\CC(=O)OC[C@H]2O[C@H]1C=C[C@@H]2O | -6.65% [at 11.4 µM] (inactive) | – |
| CC1(C)CC(=O)C=C(NCCCNC2CCCCC2)C1 | – | inactive |
| COc1cccc(Cn2c(=O)c(-c3cc(F)cc(F)c3)nc3cnc(OC)nc32)c1 | – | inactive |
| COc1ccccc1CNc1ncncc1-c1cccnc1 | – | inactive |
| CCC(C)(C)n1nnnc1C(c1cccs1)N1CCN(Cc2ccccc2)CC1 (configuration not stated) | – | 12.6 µM (active) |
| CCCc1nc2ccccc2c(=O)n1NC(=O)c1c(O)c2ccccc2[nH]c1=O | – | inactive |
| COC(=O)C(C(=O)OC)[C@@H]1CCCC(=O)C1 | 4.23% [at 11.4 µM] (inactive) | – |
| Brc1cc(Br)c(Oc2cc(Br)c(Br)cc2Br)cc1Br | – | inactive |
| CCC[C@H]1C(=O)N2C(N(C)C)=Nc3ccc(C)cc3N2C1=O | -3.93% [at 25.6 µM] (inactive) | – |

| Compound | activation | Potency |
| --- | --- | --- |
| CCC(c1nnnn1Cc1ccco1)N(Cc1cc2cc(OC)ccc2[nH]c1=O)C1CCCCC1 (configuration not stated) | – | 10 µM (active) |
| CC(Sc1nc2ccccc2c(=O)n1Cc1ccco1)C(=O)c1ccccc1 (configuration not stated) | – | 15.8 µM (active) |
| CO[C@H]1COC(=O)CCC[C@@H](C)[C@H](OC)COC(=O)[C@@H](C)NC(=O)C/C=C\[C@@H]1C | 4.76% [at 11.4 µM] (inactive) | – |
| Cc1cc(C)c2[nH]c(=O)c(C(c3nnnn3Cc3ccc4c(c3)OCO4)N3CCCC3)cc2c1 (configuration not stated) | – | inactive |
| Cc1nc2cnc(Nc3ccccc3)nc2n(Cc2ccc(F)cc2)c1=O | – | inactive |
| CCCC(=O)N1c2ccc(-c3csc(N)n3)cc2CC1C (configuration not stated) | – | inactive |
| Cn1c(SCC(=O)c2cccs2)nnc1-c1ccco1 | – | inactive |
| CCC(C)(C)n1nnnc1C(c1cccs1)N1CCN(c2nc3ccccc3s2)CC1 (configuration not stated) | – | 3.16 µM (active) |
| N#CC1=C(N)OC2=C(C(=O)CCC2)C1C1CC=CCC1 (configuration not stated) | – | inactive |
| CC(=O)OCC(=O)[C@@]1(O)CC[C@@H]2[C@H]3CCC4=CC(=O)C=C[C@]4(C)[C@]3(F)[C@@H](O)C[C@@]21C | -1.34% [at 25.6 µM] (inactive) | – |
| O=C(NC(=O)c1ccc(Cl)c(Cl)c1)OC1CCS(=O)(=O)C1 (configuration not stated) | – | inactive |
| Cc1cccc(C)c1NC(=O)CCCSc1nnc(-c2ccco2)n1-c1ccccc1 | – | 20 µM (active) |
| CC1CN(C(=O)c2ccc3c(c2)OCO3)OC(c2ccccc2)O1 (configuration not stated) | – | inactive |
| O=C(O)CC(C(=O)O)C(CC(=O)O)C(=O)O (configuration not stated) | – | inactive |
| Cc1ccc2c(c1)c1ncnc(N3CCc4ccccc4C3)c1n2C | – | 25.1 µM (active) |
| COC(=O)Cn1cc(C(=O)c2cccs2)c2ccccc21 | – | inactive |
| C=CCOC(=O)C(C(C)=O)C(NC(=O)OC)c1ccccc1 (configuration not stated) | 4.24% [at 11.4 µM] (inactive) | – |
| COC(=O)c1ccc(NCC(=O)c2ccccc2)cc1 | – | inactive |
| O=C(CC1CCCCC1)Nc1c2c(nn1-c1ccc(F)cc1)CS(=O)(=O)C2 | – | 15.8 µM (active) |
| CCOc1ccc(CN(Cc2ccco2)C(c2cccs2)c2nnnn2C(C)(C)C)cc1 (configuration not stated) | – | inactive |
| COc1ccc(COC(=O)N/N=C2/C[C@@H](O)[C@@H](O)[C@@H]3[C@@H]4C(=O)N([C@@H](C)c5ccccc5)C(=O)[C@H]4CC[C@@H]23)cc1 | -0.62% [at 11.4 µM] (inactive) | – |
| O=C(Nc1ccc2c(c1)OCCO2)c1ccncc1 | – | inactive |
| Cc1cc(C)c(C#N)c(SCc2ccccc2C(=O)O)n1 | – | inactive |
| O=C(CSc1nnc(-c2cccs2)n1-c1ccccc1)NCc1ccco1 | – | inactive |
| Cc1nnc(N(Cc2ccco2)C(=O)c2ccno2)s1 | – | inactive |

| Compound | activation | Potency |
| --- | --- | --- |
| Cc1cc(N2CCN(Cc3ccc4c(c3)OCO4)CC2)n2ncnc2n1 | – | inactive |
| Cc1ccc(C(=O)N2CCN(C3CCCCC3)CC2)s1 | – | inactive |
| CCOC(=O)c1ccc(COC(=O)c2cc(=O)[nH]c3ccccc23)o1 | – | inactive |
| CO[C@@H]1COC(=O)[C@H](Cc2ccccc2)NC(=O)C/C=C\[C@@H](C)[C@H](OC)COC(=O)[C@@H](C)NC(=O)C/C=C\[C@H]1C | 8.45% [at 11.4 µM] (inactive) and -4.16% [at 11.4 µM] (inactive) | – |
| CC1CCCCN1CCCNC(=O)c1ccc(-n2c(=O)c(=O)[nH]c3ccccc32)cc1 (configuration not stated) | – | inactive |
| CCOC(=O)c1sc(NC(=S)n2cc(C)cn2)c(C(=O)OCC)c1C | – | inactive |
| CCOc1ccc2nc(NCCNS(=O)(=O)c3ccccc3)c(C#N)cc2c1 | – | inactive |
| CC(C)CO | – | inactive |
| CC1(C)S[C@@H]2[C@@H](NC(=O)[C@@H](N)c3ccccc3)C(=O)N2[C@H]1C(=O)O | – | inactive |
| O=C(c1csnn1)N1CCC[C@@]2(CCN(c3cccc(-c4ccccc4)c3)C2)C1 | – | inactive |
| COc1ccc(C2=NOC(C(=O)NCc3ccco3)C2)cc1OC (configuration not stated) | 8.46% [at 2.29 µM] (inactive) | – |
| CCOC(=O)c1nc(-c2ccc3c(c2)OCO3)[nH]c1C | – | inactive |
| Cc1ccc(Cn2c(NC(=O)c3ccco3)nc3ccccc32)cc1 | – | 25.1 µM (active) |
| CN(C)c1ccc(NC(=O)c2ccncc2)c2ccccc12 | – | inactive |
| CC(=O)N1CCC2(CCCN(Cc3ccc(C#N)cc3)C2)CC1 | – | inactive |
| Nc1nonc1C(=O)NCCc1ccccc1 | – | inactive |
| Cn1c(=O)c2c(nc(CN3CCOCC3)n2Cc2ccccc2)n(C)c1=O | – | inactive |
| O=C(O)CCCCC(=O)O | – | inactive |
| Cc1cccc(C(=O)O)c1[N+](=O)[O-] | – | inactive |
| COc1ccc(OC)c(C(=O)c2ccc(C(=O)O)cc2)c1 | – | inactive |
| CCOC(=O)NCc1ccc2c(c1)OCO2 | – | inactive |
| COCc1nnc(NC(=O)CS(=O)(=O)Cc2ccccc2)s1 | – | inactive |
| CC(=O)NC(C)c1nc2ccccc2n1Cc1ccccc1F (configuration not stated) | – | inactive |
| COc1ccc(CNc2ncncc2-c2ccccc2OC)c(OC)c1 | – | 25.1 µM (active) |
| COc1c(C)cccc1C(=O)Nc1cc(Cl)ccc1N1CCOCC1 | – | 25.1 µM (active) |

| Compound | activation | Potency |
| --- | --- | --- |
| COc1cc(Cl)c(S(=O)(=O)n2cnc(C)c2)cc1Cl | 12.1% [at 11.4 µM] (inactive) | – |
| CC(C)(C)n1nc2c(c1NC(=O)c1ccc(S(=O)(=O)N3CCCC3)cc1)CS(=O)C2 (configuration not stated) | – | inactive |
| CCOc1ccc(C(CC(=O)O)NC(=O)COc2ccccc2)cc1 (configuration not stated) | – | inactive |
| C=CCc1cccc2cc(C(=O)OCC)c(=O)oc12 | – | inactive |
| Cc1ccccc1NC(=O)CNc1ccccc1N1CCCCC1 | – | inactive |
| COc1ccc(C2C(C#N)=C(N)Oc3n[nH]c(C)c32)cc1CN1CCN(c2ccc(F)cc2)CC1 (configuration not stated) | – | inactive |
| O=C(Nc1nnc(CCc2ccccc2)s1)C1CCCO1 (configuration not stated) | – | inactive |
| COc1ccc(CCN2CNc3c(c(=O)n(C)c(=O)n3C)C2)cc1OC | – | inactive |
| Cc1ccccc1C(=O)O | – | inactive |
| COc1ccc(-c2c3c(=O)n(C)c(=O)n(C)c3cn2NC(C)=O)cc1 | – | inactive |
| CCCOC(=O)c1[nH]c2c(c1C)C(=O)CC(c1cc(OC)c(OC)c(OC)c1)C2 (configuration not stated) | – | 15.8 µM (active) |
| Nc1nonc1-c1nc2ccccc2n1CCC(=O)O | – | inactive |
| O=C1OCCC=C1[C@@H](O)CCc1ccccc1 | -4.2% [at 11.4 µM] (inactive) | – |
| CCOC(=O)N1CCC(O)(c2cc(C)c(C)cc2C)CC1 | – | inactive |
| COCc1nc2ccccc2n1Cc1ccccc1Br | – | 31.6 µM (active) |
| CCOC(=O)c1ccc(N2C(=O)CC(N3CCC(C(=O)OCC)CC3)C2=O)cc1 (configuration not stated) | – | inactive |
| O=C(CSC1=Nc2ccccc2C2=NC(c3ccccc3)C(=O)N12)NCC1CCCO1 (configuration not stated) | – | inactive |
| CCCCn1c(CCCNC(=O)CC)nc2ccccc21 | – | inactive |
| Cc1ccc(S(=O)(=O)NCC(=O)OCC(=O)N2CCc3ccccc32)cc1 | – | inactive |
| CC(C)CNC(=O)C1CCCN(S(=O)(=O)c2ccc(-n3cnnn3)cc2)C1 (configuration not stated) | – | inactive |
| c1ccc(CSc2nnc(-c3ccco3)n2Cc2ccccc2)cc1 | – | 15.8 µM (active) |
| Fc1ccccc1C(c1nnnn1Cc1ccc2c(c1)OCO2)N1CCN(Cc2ccccc2)CC1 (configuration not stated) | – | inactive |

Reference: PubChem BioAssay AID938 (National Center for Advancing Translational Sciences (NCATS), 2007)
